According to PubChem BioAssay (NCATS):
Results filed as inconclusive are left out. Unmarked numbers belong to inactive results. Calls of active or inactive are those of the source. Calls come from the whole dose curve; as a rule, active = well fitted cell-killing curve with a large enough effect; inconclusive = small, poorly fitted or top-dose-only effect, or effect the other way; inactive = flat fitted curve, though single readings scatter.
Potency is the fitted concentration of half-maximal effect.

Test: Identifying Small Molecule Inhibitors of Pancreatic Cancer Stem Cells (SN12C, Spheroid) (AID 1259360);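 for viability (% of control): 100% = DMSO-treated cells and 0% = wells without cells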
Details: Potency: SN12C spheroid viability; series mostly up to 46.1 µM; viability (% of control): at the top concentration
From the text: Progenitor-like cancer cells, often referred to as cancer stem cells (CSC), are believed to be the drivers of therapeutic resistance and rapid recurrence. CSCs are postulated to reside in specific niches characterized by low oxygen tension, limited nutrient supply, and high redox load. Selectively targeting CSC, alone or in combination with cytotoxic agents, as a means to produce durable remissions is an appealing concept. Modeling these cells in in vitro setting is an important step in finding new therapies and/or targets. Multiple reports highlight that forcing cells in culture into 3-dimensionaly architectures (spheroids) re-establishes key progenitor-like transcriptional signatures. Pancreatic cancer is among the diseases with the most dismal outlook which is driven, largely, by recurance following front-line therapies. […] In hopes of deriving new insight into the targeting of these pancreatic CSCs we examined three established pancreatic cancer cell lines in cytotoxicity assays versus a collection of approved and investigational drugs. Importantly, we screened these lines as traditional monolayer (2D) and spheroid (3D) formats to gain an appreciation of agents with differential activity.
Multicellular tumor spheroids from Panc1, MiaPaCa-2, and the primary low-passage tissue culture line SB.06 were seeded in stem cell media (SCM) in nonadherent 6-well plates coated with hydrogel (Corning Life Sciences, Chelmsford, Mass) and pancreatic spheres generated for 14 days before screening. Cells were seeded into 1536-well solid-bottom white tissue culture treated Greiner Bio One Plates (789173-F) using a MultiDrop Combi (Thermofisher Scientific) dispenser and a small sterile cassette. One column was media alone to be used as a :"no cells" control. The plates were then covered with sterilized stainless steel gasketed lids from Kalypsys. After allowing cells to attach for 4 hours, 23 nL of test compound or control (negative control DMSO and positive control 9.2 uM Bortezomib-final) were added from a 1536-well polypropylene compound source plate to each well using a 1536 head pin tool from Kalypsys. Cells were then incubated for 48 hours at 37C, 95% relative humidity and 5% CO2. After 48 hours, plates were removed from the incubator and 3 uL of CellTiter-Glo (Promega) was added using an Aurora Flying Reagent Dispenser Bioraptor. Plates were incubated at room temperature for 10 minutes prior to reading the luminescence on the Viewlux (PerkinElmer). The relative luciferase units are used to calculate the percent activity using the activity of DMSO in the cells and no cells columns for normalization of no inhibition and full inhibition respectively.
In the case of `CC(C)(C(=O)NCC(F)(F)C(F)(F)F)C(=O)N[C@@H]1C(=O)Nc2ccccc2-c2ccccc21`, the “viability (% of control)” value is reported as 106%. With `COc1cc(N2CCC(N3CCN(C)CC3)CC2)ccc1Nc1ncc(Cl)c(Nc2ccccc2S(=O)(=O)C(C)C)n1` the Potency was 20.9 µM (active). With `CC1=C(/C=C/C(C)=C/C=C/C(C)=C/C(=O)Nc2ccc(O)cc2)C(C)(C)CCC1` the Potency was 23.5 µM (active). For `CCOC(CN1C(=O)[C@](CC(=O)Nc2ccc(C)cc2)(NC(=O)Nc2ccc(C)cc2)c2ccccc21)OCC`, the Potency was 18.7 µM (active). With `COc1ccc(C2CC(c3ccccc3)=NN2c2ccc(S(N)(=O)=O)cc2)cc1` (stereo not given) the “viability (% of control)” value was 106%. For `O=C(Nc1cc(Cl)cc2c1[nH]c1cnccc12)c1cccnc1`, the “viability (% of control)” value was 102%. In the case of `CC(C)[C@H](CO)Nc1nc(Nc2ccc(C(=O)O)c(Cl)c2)c2ncn(C(C)C)c2n1`, the “viability (% of control)” value is reported as 108%. In the case of `CC(C)(C)COc1ccc(-n2cc(C(=O)O)cn2)cc1C#N`, the “viability (% of control)” value is reported as 97.3%. With `O=C1C(Cl)=C(NCCN2CCOCC2)C(=O)c2ncccc21` the Potency was 14.8 µM (active). With `CO[C@@H](C(=O)N1Cc2[nH]nc(NC(=O)c3ccc(N4CCN(C)CC4)cc3)c2C1)c1ccccc1` the “viability (% of control)” value was 95.8%. In the case of `CC(C)(C)c1cc(C(=O)O)c(NC(=O)Nc2ccc3[nH]ncc3c2)s1`, the “viability (% of control)” value is reported as 103%. For `CS(=O)c1ccc(-c2nc(-c3ccc(F)cc3)c(-c3ccncc3)[nH]2)cc1` (stereo not given), the “viability (% of control)” value was 95.2%. With `CN1CCN(CCOc2cc(OC3CCOCC3)c3c(Nc4c(Cl)ccc5c4OCO5)ncnc3c2)CC1` the Potency was 18.7 µM (active). In the case of `CC(C)(C)C(=O)Oc1ccc2c(c1)nc(NC(=O)c1cccc([N+](=O)[O-])c1)n2CCCO`, the “viability (% of control)” value is reported as 81.1%. With `CN(C)Cc1ccc(-c2nc3cccc4c3n2CCNC4=O)cc1` the “viability (% of control)” value was 101%. For `O=C(N[C@@H](c1ccccc1)[C@@H]1CCCCN1)c1cccc(C(F)(F)F)c1Cl`, the “viability (% of control)” value was 106%. For `O=C(O)c1ccc(-c2cc3cccnc3c(-c3ccc4nonc4c3)n2)cc1`, the “viability (% of control)” value was 102%. With `Clc1ccc(-c2nc3sccn3c2C=NOCc2ccc(Cl)c(Cl)c2)cc1` the “viability (% of control)” value was 96.1%. For `OC[C@H]1O[C@@H](n2cnc3c2NC=NC[C@@H]3O)C[C@H]1O`, the “viability (% of control)” value was 92.9%. For `CO[C@H]1C=CC=C(C)C(=O)NC2=CC(=O)C(NCCN(C)C)=C(C[C@@H](C)C[C@H](OC)[C@@H](O)[C@@H](C)C=C(C)[C@@H]1OC(N)=O)C2=O`, the Potency was 0.0059 µM (active).
